# Measurements: article PMC8384837, “Expanding the binding specificity for RNA recognition by a PUF domain”
# Substitutions are numbered along the chain they refer to.
# Columns and labels:
# Experiment in all cases: yeast three-hybrid, YBZ-1, SC-Leu-His + 0.5 mM 3-AT, 4 days
# Conditions in all cases: tags: N-Gal4 AD-HA kept; label: inside an RPR1-promoter hybrid RNA with tandem MS2 sites; ssRNA
# PUM1 PUF domain R7-RGQ = PUM1 PUF domain R7-RGQ (Homo sapiens, UniProt Q14671 828-1176, S1079R;N1080G;E1083Q)
# In short: (§1)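 Matching RNA elements and Pumilio-1 PUF domain libraries, randomized at the three base-contacting residues of every repeat, were co-expressed from a centromeric plasmid in strain YBZ-1 (LexA–MS2 coat fusion, HIS3 reporter). The repeat regions were PCR-amplified and Illumina-sequenced from cells grown four days on SC-Leu (input) or SC-Leu-His + 0.5 mM 3-AT (selection). The interaction score is the log change in variant frequency from input to selection. It is computed in log2, with a pseudocount of 1 for absent variants.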
# PUM1 PUF domain R7-KHR = PUM1 PUF domain R7-KHR (Homo sapiens, UniProt Q14671 828-1176, S1079K;N1080H;E1083R)
# In short: as §1
# PUM1 PUF domain R5-KMW = PUM1 PUF domain R5-KMW (Homo sapiens, UniProt Q14671 828-1176, C1007K;R1008M;Q1011W)
# In short: as §1
# PUM1 PUF domain R5-KTV = PUM1 PUF domain R5-KTV (Homo sapiens, UniProt Q14671 828-1176, C1007K;R1008T;Q1011V)
# In short: as §1
# PUM1 PUF domain R5-RGM = PUM1 PUF domain R5-RGM (Homo sapiens, UniProt Q14671 828-1176, C1007R;R1008G;Q1011M)
# In short: as §1
# PUM1 PUF domain R6-FRI = biological target: T1, PUM1 PUF domain R6-FRI (Homo sapiens, UniProt Q14671 828-1176, N1043F;Y1044R;Q1047I)
# T1 sequence: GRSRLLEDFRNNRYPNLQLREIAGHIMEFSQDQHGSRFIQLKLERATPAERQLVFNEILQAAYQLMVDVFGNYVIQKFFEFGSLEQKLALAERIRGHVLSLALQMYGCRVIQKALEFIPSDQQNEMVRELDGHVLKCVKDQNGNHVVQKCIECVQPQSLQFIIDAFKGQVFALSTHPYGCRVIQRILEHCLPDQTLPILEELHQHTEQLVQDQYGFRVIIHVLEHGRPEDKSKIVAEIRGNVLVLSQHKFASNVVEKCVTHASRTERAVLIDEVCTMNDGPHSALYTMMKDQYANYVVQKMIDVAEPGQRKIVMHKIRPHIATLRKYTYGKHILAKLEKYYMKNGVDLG
# In short: as §1
# PUM1 PUF domain R4-ALY = PUM1 PUF domain R4-ALY (Homo sapiens, UniProt Q14671 828-1176, N971A;H972L;Q975Y)
# In short: as §1
# PUM1 PUF domain R6-LWM = biological target: T2, PUM1 PUF domain R6-LWM (Homo sapiens, UniProt Q14671 828-1176, N1043L;Y1044W;Q1047M)
# T2 sequence: T1 sequence with F216L, R217W, I220M
# In short: as §1
# PUM1 PUF domain R6-NHW = biological target: T3, PUM1 PUF domain R6-NHW (Homo sapiens, UniProt Q14671 828-1176, Y1044H;Q1047W)
# T3 sequence: T1 sequence with F216N, R217H, I220W
# In short: as §1
# PUM1 PUF domain R8-RHM = PUM1 PUF domain R8-RHM (Homo sapiens, UniProt Q14671 828-1176, N1122R;Y1123H;Q1126M)
# In short: as §1
# PUM1 PUF domain R3-WFE = PUM1 PUF domain R3-WFE (Homo sapiens, UniProt Q14671 828-1176, C935W;R936F;Q939E)
# In short: as §1
# PUM1 PUF domain R3-QRG = PUM1 PUF domain R3-QRG (Homo sapiens, UniProt Q14671 828-1176, C935Q;Q939G)
# In short: as §1
# PUM1 PUF domain R3-TTE = PUM1 PUF domain R3-TTE (Homo sapiens, UniProt Q14671 828-1176, C935T;R936T;Q939E)
# In short: as §1
# PUM1 PUF domain R3-RSL = PUM1 PUF domain R3-RSL (Homo sapiens, UniProt Q14671 828-1176, C935R;R936S;Q939L)
# In short: as §1
# PUM1 PUF domain R3-RAD = PUM1 PUF domain R3-RAD (Homo sapiens, UniProt Q14671 828-1176, C935R;R936A;Q939D)
# In short: as §1
# PUM1 PUF domain R3-FYA = PUM1 PUF domain R3-FYA (Homo sapiens, UniProt Q14671 828-1176, C935F;R936Y;Q939A)
# In short: as §1
# PUM1 PUF domain R5-KNW = PUM1 PUF domain R5-KNW (Homo sapiens, UniProt Q14671 828-1176, C1007K;R1008N;Q1011W)
# In short: as §1
sequence,measurement,setting,value
GGCUAGAACUAGUGGAUCCCCCGGCGCCCGGCGGCUCGAGCCCGGGUAAGUCUAAAUAGUCUGCAUGCCGCCGGGCGCCAUGCCUGCAGGUCGACUCUAGAAAACAUG,binding signal,PUM1 PUF domain R7-RGQ,4.22 log2 enrichment (interaction score)
same,binding signal,PUM1 PUF domain R7-KHR,5.64 log2 enrichment (interaction score)
GGCUAGAACUAGUGGAUCCCCCGGCGCCCGGCGGCUCGAGCCCGGGUAAGUGUCAAUAGUCUGCAUGCCGCCGGGCGCCAUGCCUGCAGGUCGACUCUAGAAAACAUG,binding signal,PUM1 PUF domain R5-KMW,3.19 log2 enrichment (interaction score)
same,binding signal,PUM1 PUF domain R5-KTV,2.38 log2 enrichment (interaction score)
same,binding signal,PUM1 PUF domain R5-RGM,2.26 log2 enrichment (interaction score)
GGCUAGAACUAGUGGAUCCCCCGGCGCCCGGCGGCUCGAGCCCGGGUAAGUGUAAAUAGUCUGCAUGCCGCCGGGCGCCAUGCCUGCAGGUCGACUCUAGAAAACAUG,binding signal,PUM1 PUF domain R5-KMW,1.25 log2 enrichment (interaction score)
same,binding signal,PUM1 PUF domain R6-FRI,3.38 log2 enrichment (interaction score)
same,binding signal,PUM1 PUF domain R4-ALY,3.56 log2 enrichment (interaction score)
same,binding signal,PUM1 PUF domain R6-LWM,4.73 log2 enrichment (interaction score)
same,binding signal,PUM1 PUF domain R6-NHW,2.25 log2 enrichment (interaction score)
same,binding signal,PUM1 PUF domain R8-RHM,4.13 log2 enrichment (interaction score)
GGCUAGAACUAGUGGAUCCCCCGGCGCCCGGCGGCUCGAGCCCGGGUAAGUGUAAGUAGUCUGCAUGCCGCCGGGCGCCAUGCCUGCAGGUCGACUCUAGAAAACAUG,binding signal,PUM1 PUF domain R3-WFE,3.04 log2 enrichment (interaction score)
same,binding signal,PUM1 PUF domain R3-QRG,3.07 log2 enrichment (interaction score)
same,binding signal,PUM1 PUF domain R3-TTE,5.3 log2 enrichment (interaction score)
GGCUAGAACUAGUGGAUCCCCCGGCGCCCGGCGGCUCGAGCCCGGGUAAGUGUAAUUAGUCUGCAUGCCGCCGGGCGCCAUGCCUGCAGGUCGACUCUAGAAAACAUG,binding signal,PUM1 PUF domain R3-RSL,2.55 log2 enrichment (interaction score)
same,binding signal,PUM1 PUF domain R3-QRG,2.4 log2 enrichment (interaction score)
same,binding signal,PUM1 PUF domain R3-RAD,4.21 log2 enrichment (interaction score)
same,binding signal,PUM1 PUF domain R3-FYA,4.01 log2 enrichment (interaction score)
GGCUAGAACUAGUGGAUCCCCCGGCGCCCGGCGGCUCGAGCCCGGGUAAGUGUUAAUAGUCUGCAUGCCGCCGGGCGCCAUGCCUGCAGGUCGACUCUAGAAAACAUG,binding signal,PUM1 PUF domain R5-KNW,2.79 log2 enrichment (interaction score)
same,binding signal,PUM1 PUF domain R5-RGM,3.6 log2 enrichment (interaction score)
